From the supplement of paper PMC4022240
± gives the standard deviation.

Tests used:
Assay in all cases: peptide microarray binding signal (635 nm), min-max normalized on array (fraction of array maximum); higher = stronger binding
Settings in all cases: peptide region: H3 20-32
[1] = target: T1, HaloTag-ATRX ADD domain (163-292)
T1 chain: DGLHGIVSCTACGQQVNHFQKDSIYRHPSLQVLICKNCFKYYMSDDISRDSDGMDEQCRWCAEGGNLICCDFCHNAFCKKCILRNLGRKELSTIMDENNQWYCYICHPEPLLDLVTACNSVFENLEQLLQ
Method in brief: (§1)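 Histone 13-mer peptide–cellulose conjugates were printed in triplicate on nitrocellulose with a Cy3 tracer, then blocked overnight at 4°C. Arrays were probed for 1 h at 4°C with biotin-labelled HaloTag reader fusions (10 nM to 1 μM) plus streptavidin-Alexa Fluor 647, or with rabbit histone antibodies (1:10,000 to 1:2,000) plus anti-rabbit Alexa 647. An Axon GenePix 4000B scanned 635 nm for signal and 532 nm for misprints. Binding signal is the triplicate-spot mean intensity, min-max scaled per library.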

[2] = target: HaloTag-ING2 PHD (mouse Ing2 200-280)
Method in brief: as §1

[3] = target: anti-H3K4me3 antibody ab8580
Method in brief: as §1

[4] = target: anti-H3K9me3 antibody ab8898
Method in brief: as §1

[5] = peptide modifications: H3R26me2a H3K27me3, binder concentration: 1:2,000 dilution
[6] = peptide modifications: H3R26me2a H3K27me3, binder concentration: 1:10,000 dilution
[7] = peptide modifications: H3R26me2s, binder concentration: 1:2,000 dilution
[8] = peptide modifications: H3R26me2s, binder concentration: 1:10,000 dilution
[9] = peptide modifications: H3R26me2s H3K27me2, binder concentration: 1:2,000 dilution
[10] = peptide modifications: H3R26me2s H3K27me2, binder concentration: 1:10,000 dilution
[11] = peptide modifications: H3R26me2s H3K27me1, binder concentration: 1:2,000 dilution
[12] = peptide modifications: H3R26me2s H3K27me1, binder concentration: 1:10,000 dilution
[13] = peptide modifications: H3R26me2a, binder concentration: 1:2,000 dilution
[14] = peptide modifications: H3R26me2a, binder concentration: 1:10,000 dilution

B1: H3 20-32 L A T K A A Rme2a Kme3 S A P A T (peptide)
chain: LATKAARKSAPAT
In the case of B1, the “peptide microarray binding signal” value ([1]; peptide modifications: H3R26me2a H3K27me3, binder concentration: 50 nM) is reported as 0.00539 ± 0.00011, the “peptide microarray binding signal” value ([1]; peptide modifications: H3R26me2a H3K27me3, binder concentration: 500 nM) is reported as 0.0116 and the “peptide microarray binding signal” value ([2]; peptide modifications: H3R26me2a H3K27me3, binder concentration: 10 nM) is reported as 0.0206 ± 0.0011. For the same binder, the “peptide microarray binding signal” value ([2]; peptide modifications: H3R26me2a H3K27me3, binder concentration: 100 nM) was 0.0261 ± 0.0021, the “peptide microarray binding signal” value [3, 5] was 0.0393 ± 0.004 and the “peptide microarray binding signal” value [3, 6] was 0.0294 ± 0.0026. For the same binder, the “peptide microarray binding signal” value [4, 5] was 0.0809 ± 0.0092 and the “peptide microarray binding signal” value [4, 6] was 0.052 ± 0.0034.

B2: H3 20-32 L A T K A A Rme2s K S A P A T (peptide)
chain: LATKAARKSAPAT
In the case of B2, the “peptide microarray binding signal” value ([1]; peptide modifications: H3R26me2s, binder concentration: 50 nM) is reported as 0.00668 ± 0.00025, the “peptide microarray binding signal” value ([1]; peptide modifications: H3R26me2s, binder concentration: 500 nM) is reported as 0.01295 ± 0.0001 and the “peptide microarray binding signal” value ([2]; peptide modifications: H3R26me2s, binder concentration: 10 nM) is reported as 0.0106 ± 0.00025. For the same binder, the “peptide microarray binding signal” value ([2]; peptide modifications: H3R26me2s, binder concentration: 100 nM) was 0.0116 ± 0.00039, the “peptide microarray binding signal” value [3, 7] was 0.00451 ± 0.00012 and the “peptide microarray binding signal” value [3, 8] was 0.00479 ± 0.00014. For the same binder, the “peptide microarray binding signal” value [4, 7] was 0.0047 ± 0.00025 and the “peptide microarray binding signal” value [4, 8] was 0.00329 ± 9.9e-05.

B3: H3 20-32 L A T K A A Rme2s Kme2 S A P A T (peptide)
chain: LATKAARKSAPAT
For B3, the “peptide microarray binding signal” value ([1]; peptide modifications: H3R26me2s H3K27me2, binder concentration: 50 nM) was 0.00351 ± 3.8e-05, the “peptide microarray binding signal” value ([1]; peptide modifications: H3R26me2s H3K27me2, binder concentration: 500 nM) was 0.00129 ± 2.1e-05 and the “peptide microarray binding signal” value ([2]; peptide modifications: H3R26me2s H3K27me2, binder concentration: 10 nM) was 0.003342 ± 1.8e-05. The “peptide microarray binding signal” value ([2]; peptide modifications: H3R26me2s H3K27me2, binder concentration: 100 nM) was 0.00312 ± 7.5e-05, the “peptide microarray binding signal” value [3, 9] was 0.00128 ± 2e-05 and the “peptide microarray binding signal” value [3, 10] was 0.00114 ± 2.3e-05. The “peptide microarray binding signal” value [4, 9] was 0.000725 ± 1.1e-05 and the “peptide microarray binding signal” value [4, 10] was 0.000865 ± 9e-06.

B4: H3 20-32 L A T K A A Rme2s Kme S A P A T (peptide)
chain: LATKAARKSAPAT
With B4 the “peptide microarray binding signal” value ([1]; peptide modifications: H3R26me2s H3K27me1, binder concentration: 50 nM) was 0.00511 ± 6.7e-05, the “peptide microarray binding signal” value ([1]; peptide modifications: H3R26me2s H3K27me1, binder concentration: 500 nM) was 0.00771 ± 0.00038 and the “peptide microarray binding signal” value ([2]; peptide modifications: H3R26me2s H3K27me1, binder concentration: 10 nM) was 0.0191 ± 0.00015. The “peptide microarray binding signal” value ([2]; peptide modifications: H3R26me2s H3K27me1, binder concentration: 100 nM) was 0.02409 ± 0.00015, the “peptide microarray binding signal” value [3, 11] was 0.00608 ± 0.0005 and the “peptide microarray binding signal” value [3, 12] was 0.00845 ± 0.00053. The “peptide microarray binding signal” value [4, 11] was 0.00384 ± 0.00014 and the “peptide microarray binding signal” value [4, 12] was 0.00283 ± 4.9e-05.

B5: H3 20-32 L A T K A A Rme2a K S A P A T (peptide)
chain: LATKAARKSAPAT
With B5 the “peptide microarray binding signal” value ([1]; peptide modifications: H3R26me2a, binder concentration: 50 nM) was 0.00357 ± 0.0001, the “peptide microarray binding signal” value ([1]; peptide modifications: H3R26me2a, binder concentration: 500 nM) was 0.00624 ± 0.00038 and the “peptide microarray binding signal” value ([2]; peptide modifications: H3R26me2a, binder concentration: 10 nM) was 0.00806 ± 0.00052. The “peptide microarray binding signal” value ([2]; peptide modifications: H3R26me2a, binder concentration: 100 nM) was 0.0122 ± 0.0012, the “peptide microarray binding signal” value [3, 13] was 0.00525 ± 0.00065 and the “peptide microarray binding signal” value [3, 14] was 0.004907 ± 3.6e-05. The “peptide microarray binding signal” value [4, 13] was 0.00334 ± 0.00044 and the “peptide microarray binding signal” value [4, 14] was 0.00294 ± 6.7e-05.
